High-throughput results (PubChem BioAssay)
Hits are enriched below; roughly 3.2% of the tested compounds scored in any of these assays.
Candida biofilm = clotrimazole potentiators killing Candida biofilms, primary screen, with clotrimazole, Alamar Blue. C. albicans biofilm + clotrimazole. inhibition, % at 6 µM. 85,000 tested, 0.14% active. AID 834, 2007;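 active = inhibition above 20%; inactive = inhibition below 20%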;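 also: preformed 24 hr biofilms exposed to compound for 48 hr; 0% = biofilm without compound and 100% = blank killed by clotrimazole plus chlorhexidine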
ERb coact inh = inhibitors of ERβ-SRC1 coactivator interaction, primary screen, biochemical, TR-FRET, ERβ LBD, SRC-1 peptide | inhibition, % at 25.6 µM | Estrogen receptor beta (Homo sapiens), Q92731 | TR-FRET ER-beta LBD / SRC1-Cy5 peptide binding; receptor agonist-loaded with 1 µM estradiol | 86,000 tested, 1.3% active | AID 633, 2007;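 active = compounds whose percent inhibition of the receptor-coactivator binding signal exceeds about 50% in the single-dose screen, limit read from the data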;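 also: 0% = receptor plus peptide wells without compound and 100% = peptide-only wells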
MT1-MMP txn act = MT1-MMP promoter reporter activation – cell-based, luciferase luminescence, primary screen; HT1080 MT1-MMP promoter luciferase reporter, overnight; active compounds read high; activation factor at 10 µM; 86,000 tested, 0.16% active; AID 750, 2007;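 active = activation factor of at least 2 for MT1-MMP transcription at 10 µM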
ERa coact inh = ERα–SRC-1 coactivator interaction inhibitors, primary screen, biochemical, TR-FRET, ERα LBD, estradiol-bound | TR-FRET ER-alpha LBD / SRC-1 peptide | inhibition, % at 25.6 µM | 86,000 tested, 1.7% active | AID 629, 2007 | Estrogen receptor (Homo sapiens), P03372; in the data active = inhibition above about 50%;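 also: 0% = receptor plus peptide control and 100% = peptide only without receptor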
Target sequence (P03372 whole entry, looked up, the tested form may be a part): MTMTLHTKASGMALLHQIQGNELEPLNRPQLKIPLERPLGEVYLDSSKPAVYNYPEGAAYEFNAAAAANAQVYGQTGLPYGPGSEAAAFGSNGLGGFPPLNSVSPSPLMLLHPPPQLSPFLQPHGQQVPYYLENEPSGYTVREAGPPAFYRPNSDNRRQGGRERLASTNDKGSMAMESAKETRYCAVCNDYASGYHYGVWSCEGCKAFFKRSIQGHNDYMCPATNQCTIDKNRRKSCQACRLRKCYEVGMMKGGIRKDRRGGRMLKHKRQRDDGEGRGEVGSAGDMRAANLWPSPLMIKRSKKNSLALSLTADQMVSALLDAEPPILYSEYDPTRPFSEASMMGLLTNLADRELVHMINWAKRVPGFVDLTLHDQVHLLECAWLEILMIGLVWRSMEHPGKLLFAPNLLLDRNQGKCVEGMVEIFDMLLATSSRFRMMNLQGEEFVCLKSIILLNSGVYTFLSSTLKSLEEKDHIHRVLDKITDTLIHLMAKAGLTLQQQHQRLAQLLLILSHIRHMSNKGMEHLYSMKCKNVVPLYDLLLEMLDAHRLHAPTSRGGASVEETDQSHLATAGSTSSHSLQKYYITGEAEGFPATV
EphB4 antag = EphB4-ephrin-B2 interaction antagonists, primary screen, biochemical, TNYL-RAW peptide probe, fluorescence polarization | inhibition, % at 7 µM | Ephrin type-B receptor 4 (Homo sapiens), P54760 | 97,000 tested, 0.15% active | EphB4 LBD / TNYL-RAW-Alexa532 peptide;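 active = inhibition above the screen-wide mean inhibition plus 3 SD, cut at about 15% in these data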;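 also: 0% = DMSO wells and 100% = excess unlabeled TNYL-RAW peptide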
ERa coact pot = enhancers of ERα–SRC-1 coactivator binding, primary screen, biochemical, TR-FRET, ERα LBD, low estradiol; Estrogen receptor (Homo sapiens), P03372; TR-FRET ERalpha-LBD/SRC-Cy5 coactivator binding, 2 h; 100 = basal binding, no effect; coactivator binding (% of control), % at 25.6 µM; 86,000 tested, 1.3% active; AID 639, 2007; in the data active = activity above about 200%;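 also: binding measured in presence of low estradiol as agonist stimulus; 0% = peptide alone without receptor and 100% = receptor with peptide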
Numbers without * were called inactive; [ ] = another dose, or the depositor's remark.

For COc1ccc(-c2cc(-c3cccs3)c(C#N)c(SCC(=O)NCc3ccco3)n2)cc1 the results were Candida biofilm 2, ERb coact inh 39, MT1-MMP txn act 0.6, ERa coact inh 54* and ERa coact pot 177.
Cc1ccc(-c2nn(CC(=O)Nc3ccc4c(c3)nc3n4CCOC3)c(=O)c3ccccc23)cc1 was read as Candida biofilm 3, ERb coact inh 54*[fluorescence artefact?], MT1-MMP txn act 1.1, ERa coact inh 67*[fluorescence artefact?], EphB4 antag -7 and ERa coact pot 165.
For CN1CCN(S(=O)(=O)c2ccc(Br)c3nsnc23)CC1 the results were Candida biofilm 7, ERb coact inh -12, MT1-MMP txn act 1.2, ERa coact inh 2, EphB4 antag 1 and ERa coact pot 94.
`CCN(CC)S(=O)(=O)c1ccc2c(c1)nc(CCC(=O)Nc1ccccc1Cc1ccccc1)n2CC` gave EphB4 antag 2.
For Cc1ccc(NC(=O)COc2ccc(-n3cnnn3)cc2)cc1C the results were Candida biofilm 5, ERb coact inh 69*, MT1-MMP txn act 1.4, ERa coact inh 74*[fluorescence artefact?], EphB4 antag 6 and ERa coact pot 52.
O=C(c1ccccc1F)N1CCN(S(=O)(=O)c2ccc(S(=O)(=O)N3CCCCC3)cc2)CC1 was read as Candida biofilm 6, ERb coact inh 6, MT1-MMP txn act 1.1, ERa coact inh 66*[fluorescence artefact?], EphB4 antag -3 and ERa coact pot 85.
c1coc(-c2nc3c4c5c(sc4ncn3n2)CCCC5)c1 was read as Candida biofilm 1, ERb coact inh 0, MT1-MMP txn act 0.9, ERa coact inh 1, EphB4 antag 1 and ERa coact pot 142.
`O=C(Nc1cccc(NC(=O)c2ccc(Br)o2)n1)c1ccc(Br)o1` gave Candida biofilm 8, ERb coact inh 22, ERa coact inh 30, EphB4 antag 1 and ERa coact pot 258*[fluorescence artefact?].
`CCn1c(SCC(=O)NC(=O)NCc2ccco2)nc2sc(C)c(C)c2c1=O` gave EphB4 antag -4.
Screening Cc1onc(-c2ccccc2Cl)c1C(=O)NCc1ccco1 returned Candida biofilm 2, ERb coact inh 54*, MT1-MMP txn act 1, ERa coact inh 86*[fluorescence artefact?], EphB4 antag -1 and ERa coact pot 41.
Screening COC(=O)/C(=C1/Oc2cc3c(cc2S1)OCO3)C(F)(F)F returned Candida biofilm 0, ERb coact inh 6, MT1-MMP txn act 1.5, ERa coact inh 5 and ERa coact pot 112.
COCCCn1c2nc3ccccc3nc2c2c(=O)n(-c3ccccc3OC)c(C)nc21 was read as Candida biofilm 0, ERb coact inh 5, MT1-MMP txn act 1.1, ERa coact inh 12 and ERa coact pot 319*.
Screening Cc1nc2sccn2c1-c1nc(-c2cc3ccccc3o2)cs1 returned Candida biofilm 7, ERb coact inh 28, MT1-MMP txn act 1.3, ERa coact inh 61*, EphB4 antag -12 and ERa coact pot 90.
For Cc1c(-n2c(CN3C(=O)c4ccccc4C3=O)nc3ccccc3c2=O)c(=O)n(-c2ccccc2)n1C the results were Candida biofilm 2, ERb coact inh 2, MT1-MMP txn act 1, ERa coact inh -6, EphB4 antag 2 and ERa coact pot 110.
For COc1ccc(/C=C/C(=O)Oc2cccc(/C=N/NC(=O)COc3c(C)cccc3C)c2)cc1 the results were EphB4 antag 2.
`Cc1ccc(-c2c3c(nc4sc(C(N)=O)c(N)c24)CCC3)cc1` gave Candida biofilm 1, ERb coact inh -11, MT1-MMP txn act 1.7, ERa coact inh 5, EphB4 antag 9 and ERa coact pot 75.
`Cc1noc(C)c1CN1C(=O)NC2(CCc3ccccc3C2)C1=O` (stereo not drawn) gave Candida biofilm -7, ERb coact inh 1, MT1-MMP txn act 1.1, ERa coact inh -2, EphB4 antag 4 and ERa coact pot 100.
Screening CCC(=O)Nc1cc(NC(=O)CSc2ncc(-c3ccc(F)cc3)n2Cc2ccco2)ccc1C returned Candida biofilm 8, ERb coact inh 4, MT1-MMP txn act 2.1*, ERa coact inh 10, EphB4 antag -1 and ERa coact pot 102.
Screening NC(=O)COc1cccc2cccnc12 returned Candida biofilm -2, ERb coact inh 7, MT1-MMP txn act 1.1, ERa coact inh -4, EphB4 antag -3 and ERa coact pot 106.
For Cc1ccc(-c2ccc(CCC(=O)O)n2CC(=O)O)cc1 the results were Candida biofilm 1, ERb coact inh 14, ERa coact inh 2, EphB4 antag -4 and ERa coact pot 81.
Screening CCCS(=O)(=O)N1CCC(C(=O)NCCN2CCCC2)CC1 returned Candida biofilm 8, ERb coact inh 81*[fluorescence artefact?], MT1-MMP txn act 1.1, ERa coact inh -4, EphB4 antag 6 and ERa coact pot 103.
For Cc1cc(C)c(Cn2c(=O)n(CCCC(=O)NCc3ccco3)c(=O)c3sccc32)c(C)c1 the results were Candida biofilm -7, ERb coact inh 19, MT1-MMP txn act 1.1, ERa coact inh 53*[fluorescence artefact?], EphB4 antag -4 and ERa coact pot 117.
`COc1ccc(C(C)=O)cc1COC(=O)c1ccc(OCc2c(C)noc2C)cc1` gave Candida biofilm 5, ERb coact inh 42, MT1-MMP txn act 1.2, ERa coact inh 55*[fluorescence artefact?], EphB4 antag 5 and ERa coact pot 277*.
CCC1=C2CC[C@H]3C(=O)N(CC)C(=O)[C@H]3[C@H]2[C@@]2(Cc3ccccc3)C(=O)N(CCOC)C(=O)N2C1=O was read as MT1-MMP txn act 1.2.
For Cc1c(NC(=O)COC(=O)Cc2ccc(Cl)cc2)c(=O)n(-c2ccccc2)n1C the results were Candida biofilm -4, ERb coact inh 10, MT1-MMP txn act 1, ERa coact inh 0 and ERa coact pot 83.
Screening Cc1cc(C)cc(OCC(=O)Nc2ccc(N3CCCC3)cc2)c1 returned Candida biofilm 8, ERb coact inh 71*, MT1-MMP txn act 1.1, ERa coact inh 97*[fluorescence artefact?], EphB4 antag -1 and ERa coact pot 3.
For COCCNC(=O)CN1CCC(NC(=O)Nc2ccc(C(F)(F)F)cc2)CC1 the results were Candida biofilm 1, ERb coact inh -4, MT1-MMP txn act 1, ERa coact inh 2, EphB4 antag -2 and ERa coact pot 98.
